Screens: PubChem BioAssay, National Center for Advancing Translational Sciences (NCATS)
Hits are enriched below; roughly 12% of the tested compounds scored in any of these assays.
Sfp inh – qHTS Assay for Inhibitors of Bacillus subtilis Sfp phosphopantetheinyl transferase (PPTase). Biochemical Sfp PPTase activity, qHTS. Potency, µM, for inactives: largest response in the series, negative = inhibition, hits mostly inhibitors. 3.5% of 310,000 active. AID 1490, 2009;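 further: the enzyme is Sfp with the accession as filed and its product quenches rhodamine fluorescence; 0% = enzyme reaction without inhibitor and -100% = no enzyme wells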
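With Hepes-Na pH 7.6 buffer containing 10 mM MgCl2, Sfp (15 nM) modified BHQ-2-YbbR (12.5 uM) using rhodamine-CoA (5 uM). Two reads 30 minutes apart at 525/598 nm yielded each well's rate.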
JMJD2A Tudor – qHTS Assay for Inhibitors of JMJD2A-Tudor Domain; Lysine-specific demethylase 4A (Homo sapiens), O75164; AlphaScreen JMJD2A-Tudor / H3K4me3 peptide binding; Potency, µM (series often up to 114 µM), for the others: at the top dose activity change, negative = inhibition, hits mostly inhibitors; 4.4% of 390,000 active; AID 504339, 2011; further: on the % scale 0 is the no-effect control and ±100 the full control effect; nearly all actives have a fitted effect of over 50% in size
TDP1 inh – qHTS Assay for Inhibitors of Tyrosyl-DNA Phosphodiesterase (TDP1). Potency, µM (doses to about 130 µM), for inactives: at the top dose activity change, negative = inhibition, hits mostly inhibitors. recombinant TDP1, AlphaScreen DNA substrate cleavage. AID 485290, 2010. 0.28% of 350,000 active; further: on the % scale 0 is the no-effect control and ±100 the full control effect; nearly all actives have a fitted effect of over 40% in size
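E. coli-derived human Tdp1, 1 nM final. Cpd preinc 15 min RT; substrate 15 nM final, 5 min RT; AS bead mix 10 ug/ml final, 10 min RT. Signal loss = tyrosine-FITC cleavage. No-enzyme wells = max signal.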
BAZ2B block – qHTS Assay for Inhibitors of BAZ2B. AlphaScreen BAZ2B-H3K14Ac peptide displacement. 4.4% of 360,000 active. Potency, µM (titrated, usually from 114 µM), inactives show at the top dose activity change, negative = inhibition, usual class: inhibitors. Bromodomain adjacent to zinc finger domain protein 2B (Homo sapiens), Q9UIF8. AID 504333, 2011; further: on the % scale 0 is the no-effect control and ±100 the full control effect; nearly all actives have a fitted effect of over 60% in size
Target sequence (Q9UIF8 whole entry, looked up, the tested form may be a part): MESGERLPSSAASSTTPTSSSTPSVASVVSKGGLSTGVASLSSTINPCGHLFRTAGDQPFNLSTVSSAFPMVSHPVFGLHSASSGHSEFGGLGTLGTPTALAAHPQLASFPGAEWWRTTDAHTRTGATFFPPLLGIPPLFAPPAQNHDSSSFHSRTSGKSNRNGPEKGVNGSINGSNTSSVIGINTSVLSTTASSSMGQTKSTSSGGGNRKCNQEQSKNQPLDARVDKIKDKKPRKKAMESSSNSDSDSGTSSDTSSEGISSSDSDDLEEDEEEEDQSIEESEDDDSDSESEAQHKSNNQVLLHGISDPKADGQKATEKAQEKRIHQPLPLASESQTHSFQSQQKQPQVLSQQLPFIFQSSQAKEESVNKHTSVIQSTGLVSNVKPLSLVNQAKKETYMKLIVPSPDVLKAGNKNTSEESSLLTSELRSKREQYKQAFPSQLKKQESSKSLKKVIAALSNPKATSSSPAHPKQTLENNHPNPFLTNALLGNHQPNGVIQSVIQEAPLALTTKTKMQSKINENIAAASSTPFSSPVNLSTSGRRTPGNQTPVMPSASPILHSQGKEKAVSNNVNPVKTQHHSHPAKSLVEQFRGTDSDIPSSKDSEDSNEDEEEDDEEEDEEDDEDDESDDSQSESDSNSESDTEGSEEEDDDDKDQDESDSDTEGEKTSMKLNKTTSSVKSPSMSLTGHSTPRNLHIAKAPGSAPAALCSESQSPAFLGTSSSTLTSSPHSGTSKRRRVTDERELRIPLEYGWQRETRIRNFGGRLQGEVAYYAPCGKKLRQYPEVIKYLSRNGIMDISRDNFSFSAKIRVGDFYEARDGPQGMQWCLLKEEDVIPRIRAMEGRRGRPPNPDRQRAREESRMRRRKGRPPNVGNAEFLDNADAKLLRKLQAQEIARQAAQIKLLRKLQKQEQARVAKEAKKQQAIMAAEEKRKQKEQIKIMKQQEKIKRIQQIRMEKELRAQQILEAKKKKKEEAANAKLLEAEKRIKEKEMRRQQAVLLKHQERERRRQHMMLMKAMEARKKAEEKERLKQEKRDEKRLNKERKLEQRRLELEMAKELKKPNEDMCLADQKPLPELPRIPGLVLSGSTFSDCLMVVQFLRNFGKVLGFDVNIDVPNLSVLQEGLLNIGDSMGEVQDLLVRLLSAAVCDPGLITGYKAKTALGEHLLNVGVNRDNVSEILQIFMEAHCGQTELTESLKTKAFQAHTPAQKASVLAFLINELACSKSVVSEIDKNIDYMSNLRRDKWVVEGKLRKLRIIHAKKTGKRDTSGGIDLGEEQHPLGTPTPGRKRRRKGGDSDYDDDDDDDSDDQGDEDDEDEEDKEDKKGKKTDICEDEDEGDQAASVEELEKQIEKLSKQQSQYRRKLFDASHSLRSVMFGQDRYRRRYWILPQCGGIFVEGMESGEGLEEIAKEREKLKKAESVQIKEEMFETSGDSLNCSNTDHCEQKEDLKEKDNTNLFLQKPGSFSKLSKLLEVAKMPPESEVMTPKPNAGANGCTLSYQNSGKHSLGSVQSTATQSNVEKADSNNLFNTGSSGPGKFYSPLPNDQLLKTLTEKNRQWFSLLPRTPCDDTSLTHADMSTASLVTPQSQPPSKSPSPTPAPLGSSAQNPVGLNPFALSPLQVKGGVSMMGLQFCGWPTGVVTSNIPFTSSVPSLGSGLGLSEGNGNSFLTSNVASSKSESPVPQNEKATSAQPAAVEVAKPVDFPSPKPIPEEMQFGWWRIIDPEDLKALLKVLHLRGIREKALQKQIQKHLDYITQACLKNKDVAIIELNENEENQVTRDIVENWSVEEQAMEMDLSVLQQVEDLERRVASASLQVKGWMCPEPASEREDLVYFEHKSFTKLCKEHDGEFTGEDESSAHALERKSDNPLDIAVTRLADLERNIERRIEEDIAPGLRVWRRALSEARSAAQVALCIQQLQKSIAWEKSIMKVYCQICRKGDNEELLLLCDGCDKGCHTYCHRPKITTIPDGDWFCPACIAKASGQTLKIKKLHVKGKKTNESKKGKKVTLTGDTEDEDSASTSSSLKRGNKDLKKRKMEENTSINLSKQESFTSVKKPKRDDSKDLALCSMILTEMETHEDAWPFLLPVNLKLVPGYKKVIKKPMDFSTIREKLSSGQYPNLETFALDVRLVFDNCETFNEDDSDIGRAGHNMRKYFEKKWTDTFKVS
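In this displacement format the biotinylated H3(5-23) peptide acetylated at Lys14 serves as ligand at 50 nM, with BAZ2B at 50 nM in PBS pH 7.4 containing 0.01% Tween-20. Donor and acceptor beads are 10 ug/mL final.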
G9a block – qHTS Assay for Inhibitors of Histone Lysine Methyltransferase G9a; 8.8% of 350,000 active; G9a H3K9 monomethylation, AlphaScreen, 2 h; AID 504332, 2011; Potency, µM (highest dose often 102 µM), inactives show at the top dose activity, negative = inhibition, hits mostly inhibitors; further: on the % scale 0 is the no-effect control and ±100 the full control effect; nearly all actives have a fitted effect of over 75% in size
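Methyltransferase reactions run at room temperature for 2 h (20 nM enzyme, 500 nM biotin-H3K9 peptide, 20 uM SAM) after a 15 min compound preincubation; product detected by AlphaScreen beads and anti-H3K9me1 antibody.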
HP1b binding inh – HTS for Inhibitors of HP1-beta Chromodomain Interactions with Methylated Histone Tails; Chromobox protein homolog 1 (Homo sapiens), P83916; AlphaScreen HP1-beta / biotin-H3K9me3 peptide binding; 0.56% of 390,000 active; Potency, µM (series often up to 114 µM), for the others: at the top dose activity change, negative = inhibition, actives largely listed as inhibitors; further: nearly all actives have a fitted effect of over 70% in size
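Compound inhibition of the preformed complex between 50 nM HP1-beta and 50 nM biotinylated H3K9me3 peptide was read by AlphaScreen. Buffer was PBS pH 7.4 with 0.01% Tween-20. Incubations ran 30 min at room temperature, with 10 ug/mL donor/acceptor beads.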
* = called active by the depositor; ? = inconclusive; . = no result shown; ! = repeats disagree; [ ] = dose if it differs, or a comment. The call rests on the fitted dose curve; in most records, active means well fitted curve in the direction sought with a large enough effect; inconclusive means small, poorly fitted or top-dose-only effect, or another doubt; inactive means no such curve, though single readings can be large; an effect the other way counts as inactive or inconclusive. Potency means the concentration at half of the fitted maximal effect.

SMILES	Sfp inh	JMJD2A Tudor	TDP1 inh	BAZ2B block	G9a block	HP1b binding inh
O=C(NCC1CCCO1)c1nn2c(C(F)(F)F)cc(-c3ccc(Br)o3)nc2c1Br (stereo not drawn)	50µM*	-5%	4%[0.0935 µM]	2%	50µM*	-3%
CCOC(CNC(=O)c1ccc(N2CCc3ccccc32)c([N+](=O)[O-])c1)OCC	3%	56µM*	12%	40µM*	11µM*	28µM*
COc1ccc(C(=O)/C=C/C(=O)N(CC(=O)NC2CCCCC2)Cc2ccccc2)c(O)c1	1.8µM*	-17%	-2%	?	.	33%
Cc1ccc(CNC(=O)CNC(=O)[C@@H]2Cc3ccccc3CN2C(=O)OC(C)(C)C)cc1	11%	-14%	1%	-5%[57.1 µM]	-9%	39%
CSc1nc(C)c(C(=O)Nc2ccccc2)c(-c2ccco2)c1C#N	7%	-6%	.	0%	-8%[59 µM]	33%
CCN(CC)c1ccc(NC(=O)c2c(C)nn(-c3ccc(F)cc3)c2-n2cccc2)c(C)c1	.	32µM*	8%	35µM*	3.2µM*	-21%
Cc1ccc2c(c1)C1CN(C)CCC1N2Sc1ccccc1[N+](=O)[O-] (stereo not drawn)	1%	32µM*	12%	16µM*	?	?
Oc1c(C=NCc2ccccc2)sc2ccccc12	10%	89µM*	2%	?	?	?
CC(C)C[C@H](NC(=O)NCc1ccccc1Cl)C(=O)O	17%	-8%	-2%	9%	2%[59 µM]	35%
COc1ccc(NC(=O)CC(C(=O)O)C(C)c2ccccc2)cc1 (stereo not drawn)	15%	-5%	.	-3%	16%[59 µM]	37%
O=C(N/N=C1\C2CN3CCN(C2)CC1(c1ccccc1)C3)Nc1ccccc1	6%	-28%	2%	?	-32%	2%
C=C(C)OC(C)=O	.	.	17%	.	.	.
COc1cccc(-c2cc(C(F)(F)F)n3nc(-c4ccc(C)cc4)cc3n2)c1	.	15%	-1%	?	-3%[59 µM]	42%
CCN(CC)c1ccc(NC(=O)C2CCN(S(=O)(=O)c3cnc[nH]3)CC2)c(C)c1	.	?	2%	.	11µM*	11%
COCCn1cnnc1SCC(=O)Nc1sc2c(c1C#N)CCC2	.	-21%	0%[56.1 µM]	-4%	14%[2.33 µM]	10%
CCc1ccc(S(=O)(=O)c2nnn3c2nc(NCCC(C)C)c2cc(Cl)ccc23)cc1	.	-3%	1%	1%	-1%[59 µM]	18%
CN1C(=O)C(CC(=O)Nc2ccc(Cl)cc2)N(Cc2ccco2)C1=S (stereo not drawn)	18µM*	-32%	3%	?	45µM*	13%
O=C(O)c1ccccc1-c1c2cc(I)c(=O)c(I)c-2oc2c(I)c(O)c(I)cc12	?	18µM*	22%	.	.	?
COC(=O)c1ccc(C(=O)OC)c(NC(=O)CSc2cccc[n+]2[O-])c1	-103%	45µM*	8%	-3%	.	?
CCOC(=O)c1ccc(N2C(=O)c3n[nH]c(-c4ccco4)c3C2c2ccc(C)cc2)cc1 (stereo not drawn)	.	?	7%	.	11µM*	-28%
COc1ccc(C2c3sc(=O)[nH]c3SC3C4CCC(C4)C23)cc1OC (stereo not drawn)	2%	?	3%	?	8.9µM*	?
Cc1cc(OCCOCCNCc2ccccc2)ccc1C(C)C	79µM*	20µM*	.	?	10µM*	?
Cn1ccnc1C(O)c1ccco1 (stereo not drawn)	?	56µM*	2%	4%	?	-7%
COC(=O)c1ccc2c(=O)[nH]c(COC(=O)c3[nH]c(C)c(C(C)=O)c3C)nc2c1	.	-29%	-3%	.	.	-26%
CC1(C)Oc2ccc3ccc(=O)oc3c2CC1=O	-5%	.	7%	.	.	.
SMILES	Sfp inh	JMJD2A Tudor	TDP1 inh	BAZ2B block	G9a block	HP1b binding inh
COc1ccccc1CNS(=O)(=O)c1cccs1	9%	-6%	0%	1%	.	29%
CC1CCc2noc(NC(=O)c3ccccc3[N+](=O)[O-])c2C1 (stereo not drawn)	.	?	12%	?	16µM*	-14%
CCN1/C(=C2\C(=O)N(C)C(=S)N2C)C=Cc2cc(OC)ccc21	50µM*	?	5%	56µM*	7.9µM*	?
CC/C(=C\c1oc2cc3ccccc3cc2[n+]1CC)Nc1ccccc1	-38%	-17%	5%	79µM*	5.6µM*	42%
CCCC(=O)NC(=S)Nc1ccccc1C(=O)OC	?	-16%[11.4 µM]	-5%	9%[57.1 µM]	40µM*	-8%
O=C(O)c1cccc(-c2ccc(/C=N/n3cnnc3)o2)c1	0%	-2%	.	-29%	-13%[59 µM]	28%
COC(=O)C1(Cc2ccc(O)cc2)OC(=O)C(O)=C1c1ccc(O)cc1 (stereo not drawn)	-26%	56µM*	.	79µM*	?	-26%
CC(=O)N1c2ccccc2[C@@H](C)[C@@H]1C	.	-6%	2%	1%	13%[0.501 µM]	17%
Cc1ccc(Cn2ccnc2SCC(=O)Nc2nc3ccccc3s2)cc1	.	?	13%	?	?	-19%[57 µM]
CC(CNC(=O)c1ccco1)NC(=O)c1ccco1 (stereo not drawn)	29%	-9%	.	5%	?	-5%
COCCNC(=O)c1ccc(Cl)c(S(=O)(=O)Nc2cccc(C)c2C)c1	-2%	-23%	2%	-6%	3%[12.7 µM]	14%
Cc1cc(=O)n2[nH]c(NCc3ccc(F)cc3)nc2n1	.	-23%	4%	-21%	-41%[59 µM]	23%
